About 8,800 targets were measured; listed, in parts, are those with a hit and a random draw of the rest. About 0.5% of all pairs of compound and target were hits. Values without a mark were called inactive.
compound: c1cn2cc(-c3ccc4cn[nH]c4c3)nc(Nc3ccc(N4CCOCC4)cc3)c2n1 [entospletinib]; experiment: log2 fold change, soluble protein after heating vs DMSO (PISA); higher = thermal stabilisation; K562 lysate, 10 uM; active = over 0.2 and 3.5 SD of the protein, either way, in both replicates (recomputed)
How it was run: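 The values are log-two fold changes in thermal stability compared with solvent controls and come from duplicates. They were obtained by TMTpro 16plex LC-MS/MS, with channel sums equalised, on the supernatant after 21,000xg for 90 min. That supernatant came from crude K562 extract at 1 mg/mL protein treated with 10 μM compound for 30 min, heated for 3 min across 48°C-58°C, pooled and brought to 0.5% NP-40 at 4°C.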

Chain of UniProt Q9H6P5 (Q9H6P5 whole entry, looked up): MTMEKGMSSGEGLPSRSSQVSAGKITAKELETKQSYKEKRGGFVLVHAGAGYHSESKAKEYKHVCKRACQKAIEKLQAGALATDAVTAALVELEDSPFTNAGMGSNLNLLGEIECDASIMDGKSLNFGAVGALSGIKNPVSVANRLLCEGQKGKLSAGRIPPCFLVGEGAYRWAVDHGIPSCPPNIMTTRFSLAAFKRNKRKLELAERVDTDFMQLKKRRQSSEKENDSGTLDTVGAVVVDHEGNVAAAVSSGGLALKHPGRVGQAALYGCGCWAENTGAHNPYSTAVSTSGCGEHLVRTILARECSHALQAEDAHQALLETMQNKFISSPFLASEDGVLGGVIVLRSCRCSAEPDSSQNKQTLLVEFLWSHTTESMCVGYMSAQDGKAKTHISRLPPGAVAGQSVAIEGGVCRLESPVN
Chain of UniProt Q96RT8 (Q96RT8 whole entry, looked up): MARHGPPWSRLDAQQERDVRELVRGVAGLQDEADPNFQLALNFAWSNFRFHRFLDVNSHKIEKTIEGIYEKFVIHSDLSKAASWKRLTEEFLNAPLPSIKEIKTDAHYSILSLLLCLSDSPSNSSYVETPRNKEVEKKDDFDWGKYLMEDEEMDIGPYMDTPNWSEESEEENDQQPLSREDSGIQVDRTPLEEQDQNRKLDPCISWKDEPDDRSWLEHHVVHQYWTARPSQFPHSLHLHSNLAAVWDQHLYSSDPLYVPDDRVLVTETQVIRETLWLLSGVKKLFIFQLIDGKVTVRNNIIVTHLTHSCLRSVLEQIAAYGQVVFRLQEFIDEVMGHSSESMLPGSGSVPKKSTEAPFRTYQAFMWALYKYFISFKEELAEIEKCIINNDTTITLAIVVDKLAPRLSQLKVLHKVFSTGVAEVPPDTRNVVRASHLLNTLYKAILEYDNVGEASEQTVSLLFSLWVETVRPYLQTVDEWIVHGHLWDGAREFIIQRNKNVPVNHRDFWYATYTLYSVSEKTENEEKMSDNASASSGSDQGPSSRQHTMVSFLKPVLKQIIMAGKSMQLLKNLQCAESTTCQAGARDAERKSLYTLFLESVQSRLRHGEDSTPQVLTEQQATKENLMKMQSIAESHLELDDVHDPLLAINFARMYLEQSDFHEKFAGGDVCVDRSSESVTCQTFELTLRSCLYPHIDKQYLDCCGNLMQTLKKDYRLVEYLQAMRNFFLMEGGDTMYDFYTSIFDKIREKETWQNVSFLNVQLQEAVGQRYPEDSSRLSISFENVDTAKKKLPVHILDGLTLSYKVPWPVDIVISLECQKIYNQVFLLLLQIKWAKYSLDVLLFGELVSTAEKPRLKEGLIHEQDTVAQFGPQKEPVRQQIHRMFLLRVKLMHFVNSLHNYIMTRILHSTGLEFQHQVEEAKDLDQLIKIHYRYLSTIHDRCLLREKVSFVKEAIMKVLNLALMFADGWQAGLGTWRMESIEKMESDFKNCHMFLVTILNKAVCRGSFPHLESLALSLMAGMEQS
Chain of UniProt Q9NPG3 (Q9NPG3 whole entry, looked up): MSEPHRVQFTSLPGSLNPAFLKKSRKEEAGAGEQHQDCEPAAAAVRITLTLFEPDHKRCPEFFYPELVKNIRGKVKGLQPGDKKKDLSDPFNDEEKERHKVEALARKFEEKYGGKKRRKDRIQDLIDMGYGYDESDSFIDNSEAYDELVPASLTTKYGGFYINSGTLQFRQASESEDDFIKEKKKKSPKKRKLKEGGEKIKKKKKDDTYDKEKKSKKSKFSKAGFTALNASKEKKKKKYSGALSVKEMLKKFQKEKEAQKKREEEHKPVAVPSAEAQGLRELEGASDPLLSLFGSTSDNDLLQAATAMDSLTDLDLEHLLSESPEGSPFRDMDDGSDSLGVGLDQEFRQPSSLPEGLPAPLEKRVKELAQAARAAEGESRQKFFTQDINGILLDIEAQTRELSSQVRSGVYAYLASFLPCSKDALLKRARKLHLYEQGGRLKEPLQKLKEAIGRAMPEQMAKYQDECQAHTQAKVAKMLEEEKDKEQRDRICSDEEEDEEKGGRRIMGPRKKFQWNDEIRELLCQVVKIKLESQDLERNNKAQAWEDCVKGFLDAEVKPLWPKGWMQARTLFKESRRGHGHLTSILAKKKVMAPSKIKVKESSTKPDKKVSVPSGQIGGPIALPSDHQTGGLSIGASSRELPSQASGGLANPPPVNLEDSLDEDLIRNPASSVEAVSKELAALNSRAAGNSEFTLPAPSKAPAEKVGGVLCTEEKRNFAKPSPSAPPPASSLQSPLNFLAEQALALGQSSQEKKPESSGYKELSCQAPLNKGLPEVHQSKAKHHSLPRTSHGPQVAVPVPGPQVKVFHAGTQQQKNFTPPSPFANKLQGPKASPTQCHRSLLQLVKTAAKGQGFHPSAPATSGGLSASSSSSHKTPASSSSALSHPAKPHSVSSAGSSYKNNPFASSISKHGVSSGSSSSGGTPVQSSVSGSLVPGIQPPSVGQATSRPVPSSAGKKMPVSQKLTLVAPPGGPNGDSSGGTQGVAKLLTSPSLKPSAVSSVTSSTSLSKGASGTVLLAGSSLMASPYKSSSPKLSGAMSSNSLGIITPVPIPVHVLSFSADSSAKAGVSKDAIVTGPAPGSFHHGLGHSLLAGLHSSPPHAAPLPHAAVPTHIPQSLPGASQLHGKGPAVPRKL
Chain of UniProt Q9UKI8 (Q9UKI8 whole entry, looked up): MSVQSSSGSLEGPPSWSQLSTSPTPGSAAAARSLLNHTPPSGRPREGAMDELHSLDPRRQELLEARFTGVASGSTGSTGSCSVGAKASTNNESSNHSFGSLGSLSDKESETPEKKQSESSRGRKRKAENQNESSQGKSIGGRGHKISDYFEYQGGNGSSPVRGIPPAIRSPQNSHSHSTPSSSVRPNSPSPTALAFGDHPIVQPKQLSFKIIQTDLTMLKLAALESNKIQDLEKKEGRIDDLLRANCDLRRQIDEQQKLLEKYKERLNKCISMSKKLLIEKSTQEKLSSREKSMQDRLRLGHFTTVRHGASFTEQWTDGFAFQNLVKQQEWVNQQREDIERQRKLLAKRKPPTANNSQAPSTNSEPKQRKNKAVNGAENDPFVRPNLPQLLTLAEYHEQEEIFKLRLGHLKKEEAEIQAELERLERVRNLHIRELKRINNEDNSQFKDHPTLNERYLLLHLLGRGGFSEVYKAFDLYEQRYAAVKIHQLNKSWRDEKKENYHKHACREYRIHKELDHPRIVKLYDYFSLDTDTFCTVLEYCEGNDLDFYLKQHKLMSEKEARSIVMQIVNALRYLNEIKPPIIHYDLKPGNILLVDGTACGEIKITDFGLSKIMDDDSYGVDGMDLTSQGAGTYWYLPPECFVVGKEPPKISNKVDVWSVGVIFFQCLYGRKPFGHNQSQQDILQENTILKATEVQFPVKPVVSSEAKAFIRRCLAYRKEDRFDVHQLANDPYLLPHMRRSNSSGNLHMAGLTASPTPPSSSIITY
Chain of UniProt P42680 (P42680 whole entry, looked up): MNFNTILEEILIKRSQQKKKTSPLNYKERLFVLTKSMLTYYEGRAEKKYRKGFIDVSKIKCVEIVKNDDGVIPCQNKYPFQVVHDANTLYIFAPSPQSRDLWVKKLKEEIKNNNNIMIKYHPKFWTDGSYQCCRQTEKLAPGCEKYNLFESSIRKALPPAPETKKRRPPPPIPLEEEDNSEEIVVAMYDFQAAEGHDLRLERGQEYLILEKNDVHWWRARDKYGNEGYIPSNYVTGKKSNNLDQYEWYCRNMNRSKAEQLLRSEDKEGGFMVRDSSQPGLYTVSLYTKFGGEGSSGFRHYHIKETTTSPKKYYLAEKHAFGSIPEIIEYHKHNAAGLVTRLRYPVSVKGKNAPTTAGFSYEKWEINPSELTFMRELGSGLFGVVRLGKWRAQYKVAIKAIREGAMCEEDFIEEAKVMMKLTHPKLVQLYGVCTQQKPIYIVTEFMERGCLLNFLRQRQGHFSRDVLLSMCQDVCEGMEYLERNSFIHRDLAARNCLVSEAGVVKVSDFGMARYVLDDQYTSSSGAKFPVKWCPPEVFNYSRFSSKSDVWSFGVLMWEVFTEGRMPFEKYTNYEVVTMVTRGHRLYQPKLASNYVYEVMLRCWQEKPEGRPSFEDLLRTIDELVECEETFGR
Chain of UniProt P15884 (P15884 whole entry, looked up): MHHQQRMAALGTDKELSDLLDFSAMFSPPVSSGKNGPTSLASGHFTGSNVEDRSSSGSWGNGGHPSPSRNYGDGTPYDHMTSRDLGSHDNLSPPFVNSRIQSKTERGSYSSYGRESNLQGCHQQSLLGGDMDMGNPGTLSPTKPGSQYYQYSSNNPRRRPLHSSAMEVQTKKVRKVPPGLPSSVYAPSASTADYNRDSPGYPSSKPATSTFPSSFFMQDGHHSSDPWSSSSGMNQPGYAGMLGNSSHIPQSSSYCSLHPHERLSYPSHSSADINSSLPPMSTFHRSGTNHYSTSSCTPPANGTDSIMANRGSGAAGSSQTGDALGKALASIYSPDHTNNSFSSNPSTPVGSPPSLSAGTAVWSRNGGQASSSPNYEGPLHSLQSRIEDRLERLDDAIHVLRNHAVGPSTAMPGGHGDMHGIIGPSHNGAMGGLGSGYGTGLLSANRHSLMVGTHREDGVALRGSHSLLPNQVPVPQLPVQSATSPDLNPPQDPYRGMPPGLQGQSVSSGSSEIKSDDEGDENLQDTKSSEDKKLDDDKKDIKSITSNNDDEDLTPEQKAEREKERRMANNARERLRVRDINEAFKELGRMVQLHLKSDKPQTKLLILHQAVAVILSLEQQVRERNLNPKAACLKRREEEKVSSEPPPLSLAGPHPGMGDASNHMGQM
Chain of UniProt Q14CS0 (Q14CS0 whole entry, looked up): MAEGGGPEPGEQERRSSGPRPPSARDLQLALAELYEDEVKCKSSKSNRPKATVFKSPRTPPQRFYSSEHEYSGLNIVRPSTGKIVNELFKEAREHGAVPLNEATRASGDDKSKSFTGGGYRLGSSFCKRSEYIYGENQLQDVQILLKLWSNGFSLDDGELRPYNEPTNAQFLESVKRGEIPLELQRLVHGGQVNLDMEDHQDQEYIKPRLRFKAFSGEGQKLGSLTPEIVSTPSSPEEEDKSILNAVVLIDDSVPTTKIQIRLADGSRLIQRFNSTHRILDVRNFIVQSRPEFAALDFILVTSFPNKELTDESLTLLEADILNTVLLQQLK
Chain of UniProt P62328 (P62328 whole entry, looked up): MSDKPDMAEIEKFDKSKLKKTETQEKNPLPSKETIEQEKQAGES

Target	log2 fold change
TEC (UniProt P42680)	0.037
TRIM3 (UniProt O75382)	-0.056
TMEM132A isoform 2 (UniProt Q24JP5)	-0.089
UBE2L6 (UniProt O14933)	-0.011
TLK1 isoform 2 (UniProt Q9UKI8)	0.04
TUBB4A (UniProt P04350)	-0.056
UBN1 (UniProt Q9NPG3)	-0.034
TUBAL3 (UniProt A6NHL2)	-0.026
TGFBR1 isoform 2 (UniProt P36897)	-0.004
TCF4 (UniProt P15884)	-0.074
UBXN2B (UniProt Q14CS0)	-0.032
TMSB4X (UniProt P62328)	-0.158
U2AF1L5 (UniProt P0DN76)	0.016
TMPO isoform 2 (UniProt P42167)	0.032
TEDC1 (UniProt Q86SX3)	-0.032
UBR4 isoform 4 (UniProt Q5T4S7)	0.205
TASP1 (UniProt Q9H6P5)	0.21
TUBGCP5 (UniProt Q96RT8)	-0.105
TNFAIP3 (UniProt P21580)	0.044
TSPAN3 (UniProt O60637)	-0.005
THAP9 (UniProt Q9H5L6)	0.059
TMEM154 (UniProt Q6P9G4)	-0.056
TRAF7 (UniProt Q6Q0C0)	0.058
TTC38 (UniProt Q5R3I4)	0.029
TLE3 isoform 5 (UniProt Q04726)	-0.002
TM2D3 (UniProt Q9BRN9)	-0.184
TIMELESS (UniProt Q9UNS1)	0.017

Reference: the supplement of paper PMC10849652
